# High-throughput results from PubChem.
# TDP1 cell CPT: qHTS for Inhibitors of human tyrosyl-DNA phosphodiesterase 1 (TDP1): qHTS in cells in presence of CPT | AID 686979, 2013 | chicken DT40 Tdp1-/-;hTDP1 cells + 20 nM CPT, ATP luminescence, 48 h | actives 12% (n = 420,000) | Potency, µM (highest dose often 46.2 µM), for the others: top-dose activity change, negative = growth inhibition, usual class: inhibitors; also: % is scaled to controls: 0 for no effect and ±100 for the full control effect; nearly all actives have a fitted effect of over 55% in size
#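 Chicken DT40 Tdp1-/- cells complemented with human TDP1, 400 cells/well, exposed to compounds plus 20 nM camptothecin for at least 48 h at 37 C; viability read as ATP content by CellTiter-Glo luminescence.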
# ATXN viability: Viability Counterscreen for Primary qHTS for Inhibitors of ATXN expression; S2 cells (HEK-293 line with an ATXN2-luciferase reporter) viability, CellTiter-Fluor protease fluorescence, 24 h; Potency, µM (top dose mostly 56.7 µM), actives largely listed as cytotoxic; actives 0.49% (n = 400,000); AID 651635, 2014; also: nearly all actives have a fitted effect of over 40% in size
# TGFb inhibitor: qHTS for Inhibitors of TGF-b; HepG2 CAGA-GFP TGF-b/SMAD3 reporter, GFP fluorescence, 18 h; TGF-beta stimulated, 500 pg/mL final; Potency, µM (titrated, usually from 46.1 µM), inactives show at the highest dose activity, negative = inhibition, usual class: inhibitors; actives 1.2% (n = 410,000); AID 588855, 2011; also: % is scaled to controls: 0 for no effect and ±100 for the full control effect; nearly all actives have a fitted effect of over 65% in size
#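 TGF-beta reporter screen: HEPG2 CAGA-GFP, 1% FBS, 500 pg/mL TGF-beta final, 18 h; per-cell GFP summed per well; curves fitted and categorized by class.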
# DT40 TDP1 no CPT: qHTS for Inhibitors of human tyrosyl-DNA phosphodiesterase 1 (TDP1): qHTS in cells in absence of CPT; DT40 Tdp1-/- hTDP1 cells, no CPT, ATP luminescence, 48 h; Potency, µM (series often up to 46.2 µM), for inactives: top-dose activity change, negative = growth inhibition, most hits filed as inhibitors; actives 15% (n = 420,000); also: % is scaled to controls: 0 for no effect and ±100 for the full control effect; nearly all actives have a fitted effect of over 55% in size
#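 Stably hTDP1-transfected Tdp1-null chicken DT40 cells were treated with library compounds minus camptothecin and grown for at least 48 hr at 37 °C, after which cellular ATP was quantified by luminescence.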
# ATXN2 expr inh: Primary qHTS for Inhibitors of ATXN expression; HEK-293 ATXN2-luciferase reporter, luminescence, 24 h; Potency, µM (doses to about 57 µM), inactives show at the highest dose activity change, negative = inhibition, most hits filed as inhibitors; actives 0.72% (n = 360,000); AID 1745845, 2022; also: % is scaled to controls: 0 for no effect and ±100 for the full control effect; nearly all actives have a fitted effect of over 55% in size
#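 qHTS (up to 57 uM final) was run with 24 h compound exposure of reporter cells at 37 °C. Each well was multiplexed: SteadyGlo luminescence measured ATXN2-luciferase expression after a fluorogenic Gly-Phe-AFC viability readout (25 uM final).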
# HepG2 tox: qHTS for Inhibitors of TGF-b: Cytotox Counterscreen; HepG2 CAGA-GFP viability, ATP luminescence, 18 h; Potency, µM (titrated, usually from 46.1 µM), without a hit: at the highest dose activity change, negative = cytotoxicity, most hits filed as cytotoxic; actives 0.76% (n = 410,000)
#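 HepG2 CAGA-GFP cells (1000/well, DMEM with 1% FBS) received compound, then TGF-beta at 500 pg/mL final, and were incubated 18 hours at 37 degrees C. Viability was read by CellTiter-Glo luminescence. Media-only wells were set as complete cell-killing and DMSO as no toxicity.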
# An asterisk follows results filed as active; i = inactive; u = inconclusive; x = no result shown; [ ] = dose if it differs, or a comment. Shown are actives, neighbours in structure and some others; about 17% of the full set was active somewhere. Calls follow the shape of the dose curve; as a rule, active = well fitted curve in the direction sought with a large enough effect; inconclusive = small, poorly fitted or top-dose-only effect, or another doubt; inactive = no such curve, though single readings can be large; an effect the other way counts as inactive or inconclusive. Potency is read from the fitted curve at half-maximal effect.
SMILES,TDP1 cell CPT,ATXN viability,TGFb inhibitor,DT40 TDP1 no CPT,ATXN2 expr inh,HepG2 tox
Cc1cccc(CNC(=O)c2ccccc2N)c1,-5%,i,5%,-2%,17%,-1%
COCCCNC(=O)CSc1nc2c(sc3ccccc32)c(=O)n1CCCC(=O)NCC1CCCO1 (stereo not given),8%,i,-4%,-13%,x,4%
CCOc1ccc(S(=O)(=O)N(C)c2ccc(OCC(=O)NCc3ccc(C(=O)OC)cc3)cc2)cc1,-3%,i,0%,-54%,-13%,6%
COc1ccc(CNC(=O)c2ccc(-c3nc(CSc4ccc(C)cc4)c(C)o3)cc2)c(OC)c1,8.2µM*,i,-8%,u,-2%,-14%
Cc1cccn2c(=O)c3cc(C(=O)NC4CCS(=O)(=O)C4)n(Cc4ccccc4)c3nc12 (stereo not given),-5%,u,3%,2%,-20%,8%
C[C@H](CO)N1C[C@H](C)[C@@H](CN(C)S(=O)(=O)c2ccc(F)cc2)Oc2ccc(NS(=O)(=O)c3ccc(F)cc3)cc2C1=O,-11%,u,u,-25%,-2%,-72%
Cc1nc(Br)c(Br)c(C)c1Br,1%,i,-14%,1%,x,-11%
O=C(O)c1sccc1Oc1ccc(NS(=O)(=O)c2ccc(Cl)cc2)cc1,0%,i,-13%,-6%,x,-2%
CCCN(CCC)Cc1c(C(=O)N/N=C/C(C)=C\c2ccccc2)nnn1-c1nonc1N,16µM*,u,u,26µM*,u,4%
O=C(Cc1ccc(Cl)cc1)N1CCN(c2ccc(F)cc2)CC1,u,i,2%,u,-9%,-3%
CC1CCN(C(=O)c2ccc3c(c2)C(=O)c2ccccc2-3)CC1,u,x,-5%,u,x,1%
CCn1cc(C(=O)O)c(=O)c2cc(F)c(N/N=C/c3ccccc3[N+](=O)[O-])cc21,4.1µM*,i,-6%,16µM*,u,-14%
O=C(NCC(O)CO)c1c(I)c(C(=O)NCC(O)CO)c(I)c(N(CCO)C(=O)CO)c1I (stereo not given),-1%[21.1 µM],i,x,-11%[21.1 µM],-5%,x
Cc1ccc(C)n1-c1ccc(N2CCOCC2)cc1,u,i,5%,u,-3%,-18%
Cc1cc(C)c(O)c(-c2cc(C(=O)Nc3ccc(S(=O)(=O)N4CCOCC4)cc3)[nH]n2)c1,16µM*,u,u,16µM*,18µM*,-60%
CCCOc1ccc(C2c3c(-c4ccccc4O)n[nH]c3C(=O)N2CCc2ccccc2)cc1OCC (stereo not given),12µM*,x,11µM*,13µM*,x,11µM*
COc1ccc(OCC(O)CN2C(=O)c3ccccc3S2(=O)=O)cc1 (stereo not given),-17%,i,3%,u,13%,-3%
C(=C\c1ccccc1)/C=N/Nc1nc(N2CCCCC2)nc(N2CCCCC2)n1,12µM*,u,u,12µM*,u,1%
CC(C)(C)S(=O)N1Cc2cc(C(=O)O)nc(-c3cccc(-c4cc5ccccc5o4)c3)c2[C@H]1CCO (stereo not given in full),11%,i,-17%,44%,16%,-1%
COc1cccc(CN(C)C(=O)c2ccc(N3CCCC3)c([N+](=O)[O-])c2)c1,16µM*,i,-7%,23µM*,-17%,-17%
O=C(Nc1cccnc1)c1ccc(COc2ccccc2Cl)o1,18µM*,i,-2%,21µM*,-16%,-39%
CCc1ccc(NC(=O)C2CCN(c3nnc(-n4c(C)ccc4C)s3)CC2)cc1,16µM*,x,x,23µM*,x,-28%
CCCN(C(=O)Cn1nc(Cc2cccnc2)c2ccccc2c1=O)c1ccc(C(C)C)cc1,23µM*,x,20µM*,26µM*,x,13µM*
Cc1cccc(C(=O)NC2(C(F)(F)F)N=C(c3ccccc3)N(Cc3ccccc3)C2=O)c1 (stereo not given),u,i,-7%,u,-1%,0%
CC(=O)Nc1ccc(NC(=O)c2ccc([N+](=O)[O-])cc2Cl)cc1,-17%,i,7%,-13%,4%,-11%
SMILES,TDP1 cell CPT,ATXN viability,TGFb inhibitor,DT40 TDP1 no CPT,ATXN2 expr inh,HepG2 tox
Cc1ccccc1NC(=O)CCc1c(C)nc2c(c1C)c(=O)n(C)c(=O)n2C,4%,i,-3%,u,-1%,-14%
CC(=O)CSc1ncnc2c1oc1ccccc12,-5%,i,3%,-16%,22%,-19%
CC(=O)N1N=C(c2cccc([N+](=O)[O-])c2)OC1c1cccc(Br)c1 (stereo not given),-4%,i,-11%,u,3%,-3%
COc1cc(C)ccc1S(=O)(=O)n1nc(C)cc1C,2%,i,-1%,-24%,0%,-10%
O=C(C1CCC(Cn2c(=O)c3sccc3n(Cc3cccc(F)c3)c2=O)CC1)N1CCOCC1 (stereo not given),u,i,-21%,16µM*,-13%,-23%
O=C(NCCCO)C(=O)Nc1ccc2c(c1)N(S(=O)(=O)c1cccs1)CCC2,u,i,18%,u,9%,-20%
O=C(CSc1nc2sc3c(c2c(=O)n1-c1ccccc1)CCCC3)NCc1ccco1,15µM*,i,-3%,u,-5%,-18%
COc1ccc(NC(=O)Cn2nnc(C(=O)NCc3ccc4c(c3)OCO4)c2N)c(OC)c1,u,i,4%,u,-5%,-16%
C(=C/c1nccc2c1[nH]c1ccccc12)/c1ccc2c(c1)OCO2,5.6µM*,x,u,11µM*,1%,-49%
CCc1nc(SCC(=O)NCCc2ccccc2)c2oc3ccccc3c2n1,21µM*,i,16%,u,-12%,-2%
Cc1cccc(C)c1N1CCN(C(c2cc3ccccc3o2)c2nnnn2C(C)(C)C)CC1 (stereo not given),15µM*,u,x,u,4%,x
CCOC(=O)c1cnc2ccccc2c1Nc1ccc(N2CCOCC2)cc1,u,i,-2%,-19%,8%,0%
N/C(=N\OC(=O)/C=C/c1ccccc1Cl)c1ccccn1,-4%,i,-3%,8%,16µM*,1%
COc1ccc(-c2oc(=O)c3cc(OC)c(OC)cc3c2C(F)(F)F)cc1,-4%,i,2%,-19%,3%,2%
N#CCCn1cc(/C=N/NC(N)=S)c(-c2ccc(-c3ccccc3)cc2)n1,u,u,u,4.1µM*,u,-21%
CC(C)NC(=O)N1CCC2(CC1)CCN(C(=O)c1cccc(F)c1)CC2,2%,x,x,-6%,x,x
